Experimental findings from PubChem BioAssay (EPA / NIEHS) are described below.

In general, AC50 refers to the midpoint of the concentration-response curve, whichever way the signal moves.

Read-out in assay [1]: Interferon-gamma inducible Protein 10 (IP10), CXCL10 (gene 3627)
In words: BSK_hDFCGF_IP10: BioMAP Diversity Plus: hDFCGF Assay for Interferon-gamma inducible Protein 10 (IP10) Biomarker Activity (AID 2283053). To be noted: primary human foreskin fibroblasts; actives raise or lower the signal. The gist of the method: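 Primary foreskin fibroblasts, human; 24 h compound exposure; IP-10 by ELISA; bidirectional fit vs DMSO.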

Read-out in assay [2]: Urokinase-type plasminogen activator receptor (uPAR), PLAUR (gene 5329)
The assay is described as follows: BSK_CASM3C_uPAR: BioMAP Diversity Plus: CASM3C Assay for Urokinase-type plasminogen activator receptor (uPAR) Biomarker Activity (AID 2283054).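 Also: cell-surface uPAR protein level quantified by ELISA.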 To be noted: primary human coronary artery smooth muscle cells; actives raise or lower the signal.

Read-out in assay [3]: Vascular cell adhesion molecule 1 (VCAM1), VCAM1 (gene 7412)
The assay is described as follows: BSK_CASM3C_VCAM1: BioMAP Diversity Plus: CASM3C Assay for Vascular cell adhesion molecule 1 (VCAM1) Biomarker Activity (AID 2283055).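 Also: VCAM-1 protein level quantified by ELISA on the cells.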 To be noted: primary human coronary artery smooth muscle cells; actives raise or lower the signal.

Read-out in assay [4]: Collagen III, COL3A1 (gene 1281)
In words: BSK_hDFCGF_CollagenIII: BioMAP Diversity Plus: hDFCGF Assay for Collagen III Biomarker Activity (AID 2283056). To be noted: primary human foreskin fibroblasts; actives raise or lower the signal. The gist of the method: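 hDFCGF primary human dermal fibroblasts; 24 h chemical exposure; collagen III by ELISA; bidirectional curve fit vs DMSO baseline (gain or loss of signal).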

Read-out in assay [5]: Epidermal growth factor receptor (EGFR), EGFR (gene 1956)
The assay is described as follows: BSK_hDFCGF_EGFR: BioMAP Diversity Plus: hDFCGF Assay for Epidermal growth factor receptor (EGFR) Biomarker Activity (AID 2283057). To be noted: primary human foreskin fibroblasts; actives raise or lower the signal. The gist of the method:
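hDFCGF system, primary human foreskin fibroblasts; compound 24 h; EGFR measured by ELISA; DMSO = negative control/baseline; bidirectional fitting.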

Read-out in assay [6]: Interleukin-8 (IL8), CXCL8 (gene 3576)
The assay is described as follows: BSK_hDFCGF_IL8: BioMAP Diversity Plus: hDFCGF Assay for Interleukin-8 (IL8) Biomarker Activity (AID 2283058). To be noted: primary human foreskin fibroblasts; actives raise or lower the signal. In short, it runs like this: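 ELISA read-out of IL-8 from primary human foreskin fibroblast cultures taken 24 h after dosing; values are bidirectional fits relative to DMSO vehicle.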

Assay [7] in a line: BSK_hDFCGF_Proliferation: Cell Proliferation Assessment in the BioMAP Diversity Plus: hDFCGF Assay (AID 2283059).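 Also: curves fitted for both rise and fall of signal versus DMSO baseline.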 To be noted: primary human foreskin fibroblasts. The gist of the method:
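Steps: dose primary human dermal fibroblasts (foreskin); […] fix in 10% TCA; stain with 0.1% SRB; read 560 nm; fit gain or loss of signal against DMSO.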

Read-out in assay [8]: Macrophage colony-stimulating factor (MCSF), CSF1 (gene 1435)
The assay is described as follows: BSK_hDFCGF_MCSF: BioMAP Diversity Plus: hDFCGF Assay for Macrophage colony-stimulating factor (MCSF) Biomarker Activity (AID 2283060). To be noted: primary human foreskin fibroblasts; actives raise or lower the signal. The gist of the method: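 ELISA read-out of M-CSF in human dermal foreskin fibroblast cultures, 24 h after chemical dosing; gain or loss of signal fitted bidirectionally relative to DMSO baseline.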

Read-out in assay [9]: TIMP metallopeptidase inhibitor 1 (TIMP1), TIMP1 (gene 7076)
In words: BSK_hDFCGF_TIMP1: BioMAP Diversity Plus: hDFCGF Assay for TIMP metallopeptidase inhibitor 1 (TIMP1) Biomarker Activity (AID 2283062). To be noted: primary human foreskin fibroblasts; actives raise or lower the signal. In short, it runs like this:
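ELISA readout of TIMP-1 from human dermal foreskin fibroblast cultures 24 h post-dosing. Curves were fitted in both directions against DMSO baseline, with SRB total-protein staining in parallel cultures as a cytotoxicity check.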

Read-out in assay [10]: Monokine induced gamma interferon (MIG), CXCL9 (gene 4283)
In words: BSK_hDFCGF_MIG: BioMAP Diversity Plus: hDFCGF Assay for Monokine induced gamma interferon (MIG) Biomarker Activity (AID 2283063). To be noted: primary human foreskin fibroblasts; actives raise or lower the signal. The gist of the method:
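Fibroblasts (human foreskin, primary) dosed, 24 h, MIG by ELISA; fit bidirectional vs DMSO.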

Read-out in assay [11]: Matrix Metallopeptidase 1 (MMP1), MMP1 (gene 4312)
In words: BSK_hDFCGF_MMP1: BioMAP Diversity Plus: hDFCGF Assay for Matrix Metallopeptidase 1 (MMP1) Biomarker Activity (AID 2283064). To be noted: primary human foreskin fibroblasts; actives raise or lower the signal. In short, it runs like this: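 Primary human foreskin fibroblasts in the hDFCGF system were dosed with test chemical, and MMP1 was measured by ELISA 24 h later. Values come from bidirectional curve fitting against the DMSO baseline.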

Read-out in assay [12]: Plasminogen activator inhibitor-1 (PAI1), SERPINE1 (gene 5054)
In words: BSK_hDFCGF_PAI1: BioMAP Diversity Plus: hDFCGF Assay for Plasminogen activator inhibitor-1 (PAI1) Biomarker Activity (AID 2283066). To be noted: primary human foreskin fibroblasts; actives raise or lower the signal. The gist of the method:
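Primary dermal fibroblasts (human foreskin), hDFCGF system; compound 24 h; PAI-1 by ELISA; bidirectional fit vs DMSO control.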

Read-out in assay [13]: Interferon-gamma inducible Protein 10 (IP10), CXCL10 (gene 3627)
In words: BSK_KF3CT_IP10: BioMAP Diversity Plus: KF3CT Assay for Interferon-gamma inducible Protein 10 (IP10) Biomarker Activity (AID 2283068). To be noted: primary human keratinocytes with fibroblasts; actives raise or lower the signal. In short, it runs like this:
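KF3CT co-culture (keratinocytes + foreskin fibroblasts), 24 h compound, IP-10 by ELISA; bidirectional fit vs DMSO baseline.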

Assay [14] can be described thus: BSK_KF3CT_SRB: Viability Assessment in the BioMAP Diversity Plus: KF3CT Assay (AID 2283069).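 Also: total protein by sulforhodamine B staining as a cytotoxicity measure; read 24 h after compound addition.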 To be noted: primary human keratinocytes with fibroblasts. The gist of the method:
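Human primary keratinocyte plus foreskin fibroblast co-culture exposed to chemicals for 24 h. Total protein measured by 0.1% sulforhodamine B staining after 10% TCA fixation, read at 560 nm; bidirectional fitting versus DMSO baseline.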

Read-out in assay [15]: TIMP metallopeptidase inhibitor 2 (TIMP2), TIMP2 (gene 7077)
In words: BSK_KF3CT_TIMP2: BioMAP Diversity Plus: KF3CT Assay for TIMP metallopeptidase inhibitor 2 (TIMP2) Biomarker Activity (AID 2283071). To be noted: primary human keratinocytes with fibroblasts; actives raise or lower the signal. In short, it runs like this:
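Cells: human keratinocytes co-cultured with foreskin fibroblasts. Treat with chemical, 24 h. Measure TIMP-2 by ELISA; fit curves bidirectionally vs DMSO baseline.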

Read-out in assay [16]: Transforming growth factor beta 1 (TGFb1), TGFB1 (gene 7040)
The assay is described as follows: BSK_KF3CT_TGFb1: BioMAP Diversity Plus: KF3CT Assay for Transforming growth factor beta 1 (TGFb1) Biomarker Activity (AID 2283072). To be noted: primary human keratinocytes with fibroblasts; actives raise or lower the signal. In short, it runs like this: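 Primary human skin cells (keratinocytes, foreskin fibroblasts) were co-cultured, exposed to test chemical and sampled at 24 h. TGF-b1 levels were measured by ELISA and fitted bidirectionally relative to DMSO.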

Read-out in assay [17]: Vascular cell adhesion molecule 1 (VCAM1), VCAM1 (gene 7412)
In words: BSK_hDFCGF_VCAM1: BioMAP Diversity Plus: hDFCGF Assay for Vascular cell adhesion molecule 1 (VCAM1) Biomarker Activity (AID 2283065).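 As to AC50: VCAM-1 protein level quantified by ELISA after 24 h chemical exposure.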 To be noted: primary human foreskin fibroblasts; actives raise or lower the signal. The gist of the method: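 ELISA read-out of VCAM-1 on human skin fibroblasts, 24 h post-dose; gain or loss of signal fitted bidirectionally against DMSO baseline.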

Read-out in assay [18]: Interleukin-1 alpha (IL1a), IL1A (gene 3552)
The assay is described as follows: BSK_KF3CT_IL1a: BioMAP Diversity Plus: KF3CT Assay for Interleukin-1 alpha (IL1a) Biomarker Activity (AID 2283070). To be noted: primary human keratinocytes with fibroblasts; actives raise or lower the signal. The gist of the method: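 Human keratinocyte plus foreskin fibroblast primary co-culture, sampled 24 h after chemical dosing. IL-1a measured by ELISA; responses fitted bidirectionally against DMSO baseline (negative control), so gain or loss of signal both count.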

The structures appear in SMILES notation. Calls of active or inactive are those of the source. The calls were made as follows: active = hit-call score of the fitted dose curve at least 0.9, where 1 is the maximum; inactive = score below 0.9.

With `CCOP(=O)(OCC)OC(=CCl)c1ccc(Cl)cc1Cl`, the AC50 was 36.4 µM (active) in assay [1]; 30.2 µM (active) in [2]; 33.8 µM (active) in assay [3]; 25.6 µM (active) in [4]; 37.4 µM (active) in [7]; 31 µM (active) in [8]. The AC50 in assay [9] is 30.1 µM (active); in assay [10], 30.7 µM (active); in assay [11], 31.5 µM (active); in assay [12] it was 24.7 µM (active); in assay [13], 32.8 µM (active); in [14], 35.2 µM (active). Further, the values for the half-maximal activity concentration (AC50) in [15] and in assay [16] were 25.7 µM (active) and 27.1 µM (active), respectively. The result in [5] and in [6] was inactive.
For `COc1ccccc1N`, the result in assay [1], in assay [2], in assay [3], in assay [4], in [5] and in [6] was inactive. Further, the result in assay [7], in assay [8], in assay [9], in assay [10], in [11] and in assay [17] was inactive. The result in assay [12], in assay [13], in [14], in assay [18], in assay [15] and in [16] was inactive.
In the case of `O=S(=O)(C(Cl)(Cl)Cl)C(Cl)(Cl)Cl`, the AC50 in [1] was 2.92 µM (active); in assay [2], 3.04 µM (active); in assay [3], 1.41 µM (active); in assay [4], 2.27 µM (active); in assay [5], 1.55 µM (active); in [6], 3.56 µM (active). For the same molecule, the concentration at half-maximal activity (AC50) was 0.0831 µM (active) in assay [7]; 2.3 µM (active) in [8]; 1.72 µM (active) in assay [9]; 2.36 µM (active) in assay [10]; 2.8 µM (active) in [11]; 1.11 µM (active) in [12]. The AC50 in assay [13] was 2.99 µM (active); in assay [14], 2.48 µM (active); in assay [18], 1.67 µM (active); in assay [15] it was 2.25 µM (active). Besides, the result in [16] was inactive.
`CCOP(=S)(OCC)OP(=S)(OCC)OCC`: the AC50 is 29.6 µM (active) in [1]; 20 µM (active) in assay [3]; 23.2 µM (active) in assay [7]; 30.4 µM (active) in [17]; 20 µM (active) in assay [15]. Further, the result in assay [2], in [4], in assay [5], in [6], in assay [8] and in [9] was inactive. Besides, the outcome in assay [10], in assay [11], in [12], in assay [13], in [14] and in assay [18] was inactive. Also, the outcome in assay [16] was inactive.
